Drawing on PubChem BioAssay AID504401 (The Scripps Research Institute Molecular Screening Center, 2011), this text covers inhibition for 1 compound.

Values without a mark were called inactive. How the calls were made is not given here.

The subject of the experiment is Phorbol Ester. The experiment can be described thus: CYP450 and receptor off-target profile – biochemical, Ricerca HitProfilingScreen, selectivity assay for GPR7 antagonist project, late-stage follow-up (AID 504401). Conditions: Ricerca radioligand binding and CYP450 panel, at 10 µM, stronger effect = higher value.

Take `COc1ccc(Oc2c(Cl)cnn(-c3cc(C)cc(C)c3)c2=O)cc1`: the inhibition (usually the relative decrease from the control value, in per cent) is -15%.
